SNCA expr inhib = Primary qHTS assay for inhibitors of alpha-synuclein gene (SNCA) expression; HEK-293 SNCA-luciferase knock-in, luminescence, 24 h; actives 0.17% (n = 140,000); Potency, µM (titrated, usually from 57.2 µM), for the others: at the highest dose activity change, negative = inhibition, usual class: inhibitors;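 further: potency means the concentration at half of the fitted maximal effect; plate controls were DMSO cells for no effect and cell-free wells for full effect; nearly all actives have a fitted effect of over 45% in size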
SNCA viab count = GF-AFC viability counterscreen for inhibitors of alpha-synuclein gene (SNCA) expression | HEK-293-SNCA-luc viability, GF-AFC fluorescence, 24 h | Potency, µM (top dose mostly 57.1 µM), without a hit: at the highest dose activity change, negative = cytotoxicity, hits mostly cytotoxic | actives 0.12% (n = 150,000) | AID 1671193, 2021;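 further: potency means the concentration at half of the fitted maximal effect; 0% = DMSO-treated cells and -100% = medium-only wells without cells; nearly all actives have a fitted effect of over 30% in size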
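Cytotoxicity counterscreen: after 24 h compound treatment of genome-edited SNCA-luciferase HEK-293 cells, live-cell protease substrate GF-AFC read by fluorescence after 30 min; activity scaled between DMSO (0%) and medium-only (-100%), curves Hill-fitted.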
KDM5B inhibitor = Primary screen for KDM5B Histone Demethylases FDH-coupled qHTS; Lysine-specific demethylase 5B (Homo sapiens), Q9UGL1; KDM5B demethylase, FDH-coupled NADH fluorescence (FDH is formaldehyde dehydrogenase); Potency, µM (doses to about 57.7 µM), usual class: inhibitors; actives 2.6% (n = 220,000); further: potency means the concentration at half of the fitted maximal effect; 0% is about no effect; nearly all actives have a fitted effect of over 70% in size
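Compound dilutions met 200 nM (final) KDM5BΔAP for 10 min at room temperature before substrate addition. The substrate mix held 12.5 µM H3K4me3 with cofactors 25 µM α-ketoglutarate and 50 µM Fe²⁺. NADH signal gain over 30 min defined activity.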
IP6K1 inhibitor = Primary qHTS assay for small molecule inhibitors of Inositol hexaphosphate kinase 1 (IP6K1) | IP6K1 kinase, ADP-Glo luminescence, 2 h; stronger effect = lower value | activity change, % (series mostly up to about 58 µM) | actives 0.81% (n = 140,000); in the data active means activity change below about -25%; further: on the % scale 0 is the no-effect control and ±100 the full control effect
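ADP-Glo luminescence measures ADP made by human IP6K1 during a 2 h RT reaction with ATP/IP6 (mix at 1.3 mM/130 uM); top library doses 57.5 and 19.1 uM final.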
IP6K1 conf = Confirmatory qHTS assay for small molecule inhibitors of Inositol hexaphosphate kinase 1 (IP6K1). shares compounds with IP6K1 inhibitor. recombinant IP6K1 kinase, ADP-Glo luminescence, 2 h. Potency, µM (highest dose often 49 µM), for inactives: top-dose activity change, negative = inhibition, most hits filed as inhibitors. actives 13% (n = 1,200). AID 1645852, 2021; further: potency means the concentration at half of the fitted maximal effect; on the % scale 0 is the no-effect control and ±100 the full control effect; nearly all actives have a fitted effect of over 65% in size
* marks the source's active call; other numbers are inactive results; i = inactive; ? = inconclusive; nt = not tested or not shown; ! = not confirmed by another sample; [ ] = remark or other dose. A selection: hits, their analogues and other compounds. The true share with any hit is near 2.8%. Unless noted, the call rests on the fitted dose curve; in most records, active means well fitted curve in the direction sought with a large enough effect; inconclusive means small, poorly fitted or top-dose-only effect, or another doubt; inactive means no such curve, though single readings can be large; an effect the other way counts as inactive or inconclusive.

SMILES	SNCA expr inhib	SNCA viab count	KDM5B inhibitor	IP6K1 inhibitor	IP6K1 conf
CNCC(=O)N1CCCC(N2CCN(Cc3ccc4c(c3)OCO4)CC2)C1 (stereo not drawn)	2%	3%	?	-37*	-8%
CCOc1cccc(-c2noc(-c3nnn4c3COC(c3ccc(F)cc3)C4)n2)c1 (stereo not drawn)	33%	6%	?	-20	nt
O=C(Nc1cccc(F)c1)N1Cc2[nH]cnc2C[C@H]1c1nc(-c2ccc(Cl)cc2)no1	-9%	?	i	12	nt
Oc1cccc(Nc2ncnc3sc4c(c23)CCCC4)c1	15%	-25%	?	-28*	?
Cc1ccc(Sc2c(C)nn(C(=O)COc3ccccc3)c2C)cc1	?	-7%	?	-36*	?
COc1ccc(CN(Cc2ccco2)c2cnc(S(C)(=O)=O)nc2C(=O)Nc2ccc(C)cc2C)cc1	4%	-1%	i	-26*	-3%
COc1cc(O)c2c(c1)/C=C/C[C@H](O)[C@H](O)C(=O)/C=C\C[C@H](C)OC2=O	nt	24µM*	nt	-30*	?
FC(F)(F)c1ccccc1-c1nc(NCc2cccs2)c2ccccc2n1	-22%	-7%	nt	nt	-3%
COc1cccc(-c2cc(C(=O)Nc3cccc(C(F)(F)F)c3)c3cnn(C)c3n2)c1	nt	nt	nt	10	nt
N#CC(C(=O)NCc1ccccc1)C(=O)c1cccc(C(F)(F)F)c1 (stereo not drawn)	nt	nt	i	nt	nt
Cc1ccc([N+](=O)[O-])cc1S(=O)(=O)N(C)/N=C/c1cnc2ccc(Br)cn12	nt	?	nt	-25*	?
COc1ccc(-c2c(C(=O)NCc3ccccn3)nc3sccn23)cc1	-4%	-6%	nt	-30*	1%
Cc1cc(NC(=O)C2CC2)sc1C(=O)NC(C)c1ccccc1Br (stereo not drawn)	nt	nt	i	nt	nt
COc1cccc(OC)c1C(=O)N1CC(=O)N(CCOc2ccccc2)CC(O)C1 (stereo not drawn)	nt	nt	nt	-1	nt
COc1ccc(F)cc1-c1cccc(C(=O)NCCNC(=O)Cc2cccc(Cl)c2)c1	21%	-23%	nt	-13	nt
COc1ccc(-c2cnc3[nH]cc(CC(=O)Nc4cccc(N(C)C)c4)c3c2)cc1	27%[87.6 µM]	-28%[87.6 µM]	?	-20	nt
COc1ccccc1N1CCCc2ncc(C(=O)Nc3cccnc3)cc21	-22%[87.6 µM]	9%[87.6 µM]	i	1	nt
COC(=O)c1cccnc1-n1c(=O)c2cccnc2n(CC(=O)Nc2ccccc2F)c1=O	-9%	-5%	?	-28*	16%
Cc1ccc2[nH]cc(CCn3ccc4c(cnc5ncnn54)c3=O)c2c1	nt	nt	i	nt	nt
CCOc1cc(-c2nc(C3CC(=O)N(c4ccc(F)c(Cl)c4)C3)no2)cc(OCC)c1OCC (stereo not drawn)	15%	-5%	?	2	nt
O=C(NCc1ccc(-c2ncon2)cc1)[C@H]1CCC[C@@H](O)C1	5%	-7%	i	16	nt
Fc1ccc(Cc2noc(-c3nc(-c4ccc5c(c4)OCO5)no3)n2)cc1	0%	-2%	?	0	nt
Fc1cc(-c2cccc3ncc(-c4cnn(C5CCNCC5)c4)nc23)cc(F)c1CN1CCOCC1	?	?	nt	12	-4%
COc1ccc(OC)c(CN2CCNc3cc(-c4ccnc(C)c4)ncc3C2)c1	45%[87.6 µM]	-20%[87.6 µM]	i	-27*	3%
Cc1ccc(F)c(C(=O)N[C@H](Cc2ccccc2)C2CC(O)C2)c1Cl (stereo partly drawn)	55%	6%	i	-34*	-11%
SMILES	SNCA expr inhib	SNCA viab count	KDM5B inhibitor	IP6K1 inhibitor	IP6K1 conf
O=C(NCC1CC1)c1cc(Br)cn2ccnc12	24%[87.6 µM]	9%[87.6 µM]	?	-8	nt
CCOC(=O)Cn1c(=N)n(Cc2ccc(C(C)(C)C)cc2)c2ccccc21	?	?	?	-27*	2%
COCCN(Cc1cccs1)S(=O)(=O)c1cc(-c2cc(C)no2)ccc1C	-25%	-4%	i	-33*	?
Cc1ccc(-c2nnn3c2nc(N2CCC(C)CC2)c2ccccc23)cc1	83%	-15%	?	-29*	-9%
CCOC(=O)N1CCN(Cc2nc3cc(NC(=O)c4ccccc4[N+](=O)[O-])ccc3n2C(C)C)CC1	-6%	-2%	i	-14	nt
O=C(Nc1cc2cc[nH]c2cn1)c1ccccc1	1.5µM*	?	nt	-28*	?
O=Nc1c(-c2c(O)[nH]c3cc(Br)ccc23)[nH]c2ccccc12	-5%	25µM*!	nt	nt	3.7µM*
CCn1c(CO)nnc1C1CC(NC(=O)c2cccc3c2OCCO3)C1 (stereo not drawn)	2%	-4%	?	-25*	32%
c1ccc(-c2noc(-c3cncnc3NCc3cccs3)n2)cc1	8%	2%	?	-12	nt
O=C(O)Cn1ccc2cc(OCc3cccc(-c4ccccc4O)c3)cnc21	-4%[87.6 µM]	4%[87.6 µM]	?	-14	nt
CCCCCCCCCCCCCCCCC(C(=O)O)C(O)(CC(=O)O)C(=O)O (stereo not drawn)	31%[25.6 µM]	-8%[23.9 µM]	nt	-78*	23µM*
Cc1nn(-c2ccccc2)c(OC(=O)c2ccccc2Br)c1S(=O)(=O)c1ccccc1	24%	20%	?	-23	nt
O=C1CC(c2ccccc2)Cc2[nH]c(=O)c(C(=O)Nc3cccc(F)c3)cc21 (stereo not drawn)	-24%	3%	?	-93*	0%
NC(=O)Cc1c[nH]c2ncc(-c3cccc(OC(F)(F)F)c3)cc12	-25%[87.6 µM]	-16%[87.6 µM]	?	-27*	?
O=C(CNC(=O)c1cccc(-c2ccc(C(F)(F)F)cc2)c1)NCCc1ccc(F)cc1	-14%	8%[12.5 µM]	nt	0	nt
O=C(COc1ncnc2c(Cl)cc(Cl)cc12)Nc1ccc(F)c(F)c1F	nt	nt	i	nt	nt
O=C1[C@@H]2C[C@@H](CN2Cc2ccc(Cl)cc2)Oc2ccccc2N1Cc1ccccc1	?	-19%[87.6 µM]	?	7	nt
